Assay outcomes from PubChem BioAssay.
D1 mod: allosterically modulates the human D1 dopamine receptor; P21728; HEK293 D1, CRE-luciferase, dopamine EC30 potentiation; actives deviate in either direction; B-score at 10 µM; 58,000 tested, 5.9% active; AID 641;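 active = luminescence count or its row- and column-corrected plate score outside the 99.7% band of the plate's sample wells, on either side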
Target sequence (P21728 whole entry, looked up): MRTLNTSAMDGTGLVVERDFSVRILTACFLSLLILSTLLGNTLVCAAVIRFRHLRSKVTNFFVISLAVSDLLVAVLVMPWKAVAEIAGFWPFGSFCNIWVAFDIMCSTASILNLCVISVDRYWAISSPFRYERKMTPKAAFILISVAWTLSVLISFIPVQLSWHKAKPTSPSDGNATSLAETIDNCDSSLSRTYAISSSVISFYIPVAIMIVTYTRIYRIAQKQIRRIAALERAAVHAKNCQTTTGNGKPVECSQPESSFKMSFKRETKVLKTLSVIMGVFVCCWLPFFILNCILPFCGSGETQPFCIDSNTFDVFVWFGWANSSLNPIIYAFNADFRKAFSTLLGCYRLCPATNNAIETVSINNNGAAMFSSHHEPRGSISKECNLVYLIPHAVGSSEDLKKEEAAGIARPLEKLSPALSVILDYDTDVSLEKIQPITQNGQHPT
FAK blocker: FAK (human) kinase inhibition. AID 727. 97,000 tested, 0.84% active. biochemical FAK kinase activity assay. inhibition, %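 (tested at 7 µM)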; in the data active = inhibition above about 19%;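 also: 0% = DMSO and 100% = reference compound high control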
PTK2B oligo ant: antagonists of human Pyk2 oligomerization; 99,000 tested, 0.83% active; Q293 cells, Pyk2 FERM NanoBiT luminescence; active compounds read low; AID 1347419; Q14289; z-score (the deposit names both 25 µM and 10 µM);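 active = Z-score of -3 or lower, scaled per plate to the spread of control and sample wells; inactive = z-score above -3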;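 also: negative z-score means lost luminescence so less FERM oligomerization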
Mac1 fbg enh: enhancers of human CD11b/CD18 binding to fibrinogen; activation, % at 10 µM; K562 CD11b/CD18 adhesion to fibrinogen, ATPlite luminescence; 93,000 tested, 0.07% active; P05107+P11215;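 active = 10 µM primary screen giving 50% or more activity, confirmed by 40% or more on retest at that dose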
hDAT+cocaine: human DAT dopamine uptake with cocaine, either direction; AID 449768; LLC-PK1 hDAT cells, [14C]-dopamine uptake with cocaine IC80; actives deviate in either direction; B-score at 10 µM; Q01959; 110,000 tested, 1.3% active;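 active = Z score or B-score, a plate-position-corrected score, falls beyond the plate's 99.7% confidence bounds, in either direction; inactive = both scores lie inside the 99.7% bounds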;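 also: scored against the spread of the other compound wells on the same plate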
Mac1 fbg inh: blocks human CD11b/CD18 adhesion to fibrinogen. AID 1497. P05107+P11215. inhibition, % at 10 µM. 93,000 tested, 0.54% active. K562 CD11b/CD18 adhesion to fibrinogen, ATPlite luminescence; Mn2+ added to activate the integrin;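 active = primary inhibition of 50% or more at 10 µM, then 40% or more on retest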
D1 PAM confirm: confirmation of human D1 dopamine receptor allosteric modulators | AID 642 | HEK293 D1 CRE-luciferase, dopamine EC30 potentiation; active compounds read high | luminescence at 10 µM | 2,200 tested, 88% active | shares compounds with D1 mod;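 active = luminescence in either of two replicates above the same-plate mean plus 3 SD of the low-dose dopamine control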
D1 ag no DA: activates D1 CRE-luciferase signal without dopamine present. luminescence at 10 µM. shares compounds with D1 mod. HEK293 D1 CRE-luciferase, luminescence, no dopamine; active compounds read high. 1,900 tested, 0.8% active. AID 646; in the data active = luminescence above about 3900
Isoprot counter: isoproterenol response counter-screen activity for D1 modulators | shares compounds with D1 mod | HEK293 D1 CRE-luciferase, isoproterenol EC30 counter-screen | calls only at 10 µM | 2,200 tested, 63% active;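 active = luminescence in either replicate above plate mean of wells with a partly effective reference agonist dose plus 3 SD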;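 also: isoproterenol raises cAMP through native beta-adrenoceptor Gs so signal bypasses D1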
* marks the source's active call; other numbers are inactive results; i = inactive; / = no result given; + = active, no number. Shown is part of a subset that was picked to be rich in hits.

SMILES	D1 mod	FAK blocker	PTK2B oligo ant	Mac1 fbg enh	hDAT+cocaine	Mac1 fbg inh	D1 PAM confirm	D1 ag no DA	Isoprot counter
O=[N+]([O-])c1cccc(-c2nc(-c3ccccc3)c(-c3cccs3)[nH]2)c1	/	1.2	0.01	/	0.385	/	/	/	/
COc1cc2c(cc1OC)C1(Nc3c-2c(C)nn3-c2ccccc2)C(=O)Nc2ccccc21 (configuration not stated)	/	3.1	-1.13	-2.4	/	-25.2	/	/	/
CS(=O)(=O)c1ccc2nc(N)sc2c1	-1.77	2.8	0.8	3.7	-0.346	-18.2	/	/	/
COc1cc(C2c3sc(=O)[nH]c3SC3C4CCC(C4)C23)ccc1O (configuration not stated)	8.5*	0.4	-1.08	4.0	-0.098	2.1	18840*	1528	+
COc1ccc(N2CCN(Cc3nc4ccccc4c(=O)[nH]3)CC2)cc1	-0.0346	-2.1	-0.27	5.0	-0.187	-25.5	/	/	/
CN(Cc1ccccc1)c1nc2c(c(=O)[nH]c(=O)n2C)n1CCOc1ccccc1	6.8*	-3.3	-0.83	0.1	-0.538	-2.7	12188*	1500	+
CCOC(=O)C1=C(c2cccc(F)c2)NC(=S)NC1C (configuration not stated)	/	-0.7	-0.47	3.3	-0.0464	5.2	/	/	/
CCOC(=O)c1ccccc1NC(=O)c1cn(CC)c2nc(C)ccc2c1=O	4.95*	/	/	/	/	/	4076	892	i
O=C(NC(=S)N(Cc1ccccc1)c1ccccn1)C1CC1	/	/	/	6.5	/	-3.5	/	/	/
COc1ccc(C2=NOC(C(=O)NC3CCCCC3)C2)cc1OC (configuration not stated)	4.57*	-1.8	0.48	2.8	-0.111	-21.6	14608*	1788	i
CC(=O)Nc1cc2c(cc1C(=O)c1ccccc1)OCCO2	6.34*	5.6	1.81	2.4	/	-3.3	8592*	1552	+
CCOC(=O)C1=C(C)N(CCCCCC(=O)O)C(=O)NC1c1ccccc1OC(=O)c1cccs1 (configuration not stated)	/	/	/	/	-0.00955	/	/	/	/
Cc1nc(COC(=O)c2c(C)nn(-c3ccccc3)c2C)cs1	6.87*	-1.2	-0.99	0.0	0.573	-10.6	8048*	1512	+
CCC(=O)Nc1cc2c(cc1C(=O)c1ccccc1)OCCO2	13.4*	1.3	-0.05	/	0.0735	/	15532*	/	+
Cc1ccc(-n2nnc3c(=O)n(Cc4cccc(C)c4)cnc32)cc1	0.509	1.2	/	2.5	-0.146	-55.4	/	/	/
COc1ccc(-c2cc(C(=O)N3CCc4ccccc4C3)no2)cc1OC	4.63*	-0.5	0.11	3.2	0.702	-22.1	10752*	1528	+
CCN(C(=O)CN(C)Cc1cccc(Cl)c1Cl)c1c(N)n(Cc2ccccc2)c(=O)[nH]c1=O	/	/	/	5.8	/	-4.3	/	/	/
COCCNC(=O)c1cc(-c2ccc(OC)c(OC)c2)on1	15*	-4.3	-0.44	/	0.243	/	15388*	1528	+
CCCc1nc(N)c(C#N)c(N)c1C#N	18.7*	0.7	1.1	2.2	0.253	-6.2	17760*	1744	+
CCOC(=O)C(CC)Sc1nc(-c2ccc(OC)cc2)nc2c1c(=O)n(C)c(=O)n2C (configuration not stated)	-0.594	-0.3	/	/	/	/	/	/	/
O=C1CC(C2CCCO2)C(=O)N1c1cccc(Cl)c1 (configuration not stated)	-0.536	-0.2	0.25	7.2	-0.747	1.3	/	/	/
CCn1ccc(C(=O)Nc2ccc(N(C)C(C)=O)cc2)n1	2.4*	-5.8	0.4	-3.5	0.0812	-0.8	5156	1532	i
CC(C)CC1(C)NC(=O)NC1=O (configuration not stated)	2.99*	1.4	2.45	-1.7	-0.454	9.1	6352	1712	i
C=CCN1CN(S(=O)(=O)c2cccs2)c2nc3ccccc3nc21	6.04*	12.2	0.21	-0.5	-0.971	-6.7	14144*	1432	+
COc1ccccc1C1C(C(=O)NCc2ccccc2)=C(C)Nc2ncnn21 (configuration not stated)	-0.163	/	1.19	-0.9	0.00782	7.7	/	/	/
O=C(Cn1cc([N+](=O)[O-])cn1)Nc1ccn(Cc2c(F)c(F)c(F)c(F)c2F)n1	/	-2.1	-0.13	-0.2	-0.384	-4.2	/	/	/
